According to PubChem BioAssay (Tox21):
Values without a mark were called inactive. Entries that show only a call come without a potency. Activity calls are given as the source filed them. Calls come from the whole dose curve; as a rule, active = well fitted curve in the direction sought with a large enough effect in the repeat runs; inconclusive = weak or mixed curves; inactive = flat fitted curve, though single readings scatter.

Experiment: qHTS assay to test for compound auto fluorescence at 460 nm (blue) in HEK293 cells (AID 720678)
Conditions: blue autofluorescence 405/460 nm; series mostly up to 91.3 µM
Excerpt: National Center for Advancing Translational Sciences [NCATS]
NIH Chemical Genomics Center [NCGC]
U.S. Environmental Protection Agency [EPA]
National Institutes of Environmental Health Sciences [NIEHS]
National Toxicology Program [NTP]
U.S. Food and Drug Administration [FDA]
Compound auto fluorescence often interferes with screening of the compound library against various biological targets and signaling pathways. Some of these compounds may have fluorophoric properties. Such properties may interfere with the assay outputs resulting in false positives and/or negatives. To decrease such complications and ensure the compound activities are relevant in terms of biological response, the Tox21 10K compound library was screened for auto fluorescence.
From the fluorophores used as reporter signals in our screening assays, the auto fluorescence equivalencies of compounds against three fluorophores have been evaluated: Triamterene, Fluorescein and Rose Bengal sodium for blue, green and red fluorescence, respectively. The fluorescence intensities were measured using Excitation/Emission wavelengths at 405/460nm, 485/535nm and 540/590nm for blue, green and red labels, respectively. This assay includes the blue fluorescence data.
Tox21 Assay Protocol Summary:
2,000 HEK293 cells in 5 uL of culture medium containing 10% dialyzed FBS per well were dispensed into black wall/clear bottom 1536-well plates using a Multidrop Combi Dispenser (Thermo Scientific). The assay plates were incubated for 4-5 hr at 37C to allow cell attachment to the well bottom, followed by the transfer of 23 nL compound or DMSO vehicle by a pintool work station (Kalypsys, San Diego, CA). After the assay plates were incubated overnight at 37C and 5% CO2, fluorescence intensities in the assay plates were measured by an Envision (PerkinElmer, Shelton, CT) plate reader using three labels for measuring blue, green and red fluorescence at […] 460, 535 and 590nm respectively.
In the case of CN1[C@@H]2CC[C@H]1CC(NC(=O)n1c(=O)[nH]c3ccccc31)C2 (stereo not given in full), the Potency is reported as “inactive”. In the case of CC(C)N1C(=O)c2ccccc2C1=O, the Potency is reported as “inactive”. With C=CCOc1nc(OCC=C)nc(OCC=C)n1 the Potency was “inactive”. For CCCOCC(C)OCC(C)O (stereo not given), the Potency was “inactive”. In the case of OCC(O)[C@@H](O)[C@H](O)[C@H](O)CO[C@H]1O[C@H](CO)[C@@H](O)[C@H](O)[C@H]1O (stereo not given in full), the Potency is reported as “inactive”. With C=CC(=O)OCCCCCC the Potency was “inactive”. For NC1CCN(c2cccc(Cl)n2)CC1, the Potency was “inactive”. With CCCCNc1ccccc1 the Potency was “inactive”. In the case of CO[Si](CCCNCCC[Si](OC)(OC)OC)(OC)OC, the Potency is reported as “inactive”. With CCCCCCCCCCCCCCCCCC(=O)OCCCCCCCCCCCCCC(C)C the Potency was “inactive”. For COc1ccc(N=[N+]([O-])c2ccc(OC)cc2)cc1, the Potency was “inactive”. In the case of CC1=CC(=O)CCC1, the Potency is reported as “inactive”. In the case of COC(C(=O)O)c1ccccc1 (stereo not given), the Potency is reported as “inactive”. For C=CCn1c(=O)n([C@@H]2O[C@H](CO)[C@@H](O)[C@H]2O)c2nc(N)[nH]c(=O)c21, the Potency was “inactive”. With CCCc1ccc(N)cc1 the Potency was “inactive”. For O=C(O)C(O)[C@H](O)[C@@H](O)[C@H](O)[C@H](O)CO (stereo not given in full), the Potency was “inactive”. With COc1cc(C(=O)N2CCOCC2)cc(OC)c1OC the Potency was “inactive”. For CNc1ncnc2nc[nH]c12, the Potency was “inactive”. For N#CCc1ccccc1[N+](=O)[O-], the Potency was “inactive”. For CN(C)C(=O)C(CCN1CCC(O)(c2ccc(Cl)cc2)CC1)(c1ccccc1)c1ccccc1, the Potency was “inactive”. For C#CC(O)CCCCC (stereo not given), the Potency was “inactive”. For NC(N)=NS(=O)(=O)c1ccc(N)cc1, the fluorescence, % of triamterene was 0.195% [at 18.6 µM]. Work on NS(=O)(=O)c1cc(C2(O)NC(=O)c3ccccc32)ccc1Cl (stereo not given) yielded a fluorescence, % of triamterene of -0.0194% [at 18.6 µM]. For CCCc1ccccc1O, the Potency was “inactive”. With CCO[Si](CCCN=C=O)(OCC)OCC the Potency was “inactive”. Compound O=C1C(CCS(=O)c2ccccc2)C(=O)N(c2ccccc2)N1c1ccccc1 (stereo not given) has a fluorescence, % of triamterene of -0.0077% [at 18.6 µM]. For OCCCCCCO, the Potency was “inactive”. With CC(CCO)CCCC(C)(C)O (stereo not given) the Potency was “inactive”. With CC(C)c1cccc(C(C)C)c1N the Potency was “inactive”. With Oc1ccc2c(c1)OC[C@@H](N1CCC(O)(c3ccc(F)cc3)CC1)[C@H]2O the Potency was “inactive”. With OC[C@H]1O[C@@H]2O[C@H]3[C@H](O)[C@@H](O)[C@@H](O[C@H]4[C@H](O)[C@@H](O)[C@@H](O[C@H]5[C@H](O)[C@@H](O)[C@@H](O[C@H]6[C@H](O)[C@@H](O)[C@@H](O[C@H]7[C@H](O)[C@@H](O)[C@@H](O[C@H]8[C@H](O)[C@@H](O)[C@@H](O[C@H]9[C@H](O)[C@@H](O)[C@@H](O[C@H]1[C@H](O)[C@H]2O)O[C@@H]9CO)O[C@@H]8CO)O[C@@H]7CO)O[C@@H]6CO)O[C@@H]5CO)O[C@@H]4CO)O[C@@H]3CO the Potency was “inactive”. In the case of COC(=O)c1ccc(C(=O)OC)c(C(=O)OC)c1, the Potency is reported as “inactive”. For Cn1ccc2cc3c(cc21)CCN3C(=O)Nc1cccnc1, the Potency was “inactive”. In the case of Nc1nc2c(ncn2CCC(CO)CO)c(=O)[nH]1, the Potency is reported as “inactive”. With C1COCCO1 the Potency was “inactive”. In the case of CCO[Si](C)(OCC)OCC, the Potency is reported as “inactive”. In the case of CCCCN(CCO)CCO, the Potency is reported as “inactive”. For C#CC(C)(O)CC(C)C (stereo not given), the Potency was “inactive”. With COc1cccc(OC)c1 the Potency was “inactive”. With OCCN1C[C@H](O)[C@@H](O)[C@H](O)[C@H]1CO the Potency was “inactive”.
